# This is a sample that favours compounds with a hit; in the whole collection about 7.9% have one here.
# FMDV inh = High Throughput Screening for Foot and Mouth Disease Virus Antivirals; FMDV antiviral cell-based qHTS; Potency, µM (series often up to 57.9 µM), for inactives: at the top dose activity change, negative = inhibition, actives largely listed as inhibitors; 410,000 compounds, 1.2% hits; AID 1159524, 2015; calls by dose curve; tested in HEK293T cells; further: read-out not given here; potency means the concentration at half of the fitted maximal effect; nearly all actives have a fitted effect of over 45% in size
# LASV entry inh = qHTS for Inhibitors of binding or entry into cells for Lassa Virus; Lassa virus pseudotype entry inhibition, cell reporter; Potency, µM (doses to about 37.9 µM), for the others: at the top dose activity change, negative = inhibition, hits mostly inhibitors; 300,000 compounds, 1.2% hits; AID 540256, 2011; calls by dose curve; tested in HEK293 cells; further: potency means the concentration at half of the fitted maximal effect; nearly all actives have a fitted effect of over 50% in size
# HCV inhibitor = qHTS Assay for Inhibitors of Hepatitis C Virus (HCV). Huh7.5.1 HCVcc-Cre infection, luciferase reporter, 44 h. Potency, µM (doses to about 41.8 µM), inactives show top-dose activity change, negative = inhibition, hits mostly inhibitors. 340,000 compounds, 3.4% hits. AID 651820, 2012; active means well fitted inhibition curve with a large enough effect; inconclusive means small, poorly fitted or top-dose-only effect, or another doubt; inactive means no such curve, though single readings can be large or run the other way; further: potency means the concentration at half of the fitted maximal effect
#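 Luciferase read-out (15 sec integration) after a 15 min room-temperature substrate step quantifies HCVcc-Cre infection. Cells, 1,000 per well, had compound added 4 h post-plating, then virus at ~0.5 moi, and were cultured 44 h.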
# HCMV inh = qHTS Assay for inhibitors of the human cytomegalovirus (HCMV); HFF cells, HCMV-luciferase reporter, 72 h; stronger effect = lower value; activity change, negative = inhibition, % at 57.5 µM; 410,000 compounds, 4.5% hits; AID 1259415, 2018; in the data active means activity change below about -60%; inconclusive means no clear call, values can overlap the other calls; inactive means above about -39%
#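 Inhibition of viral replication was scored as loss of reporter luminescence in HFFs infected with HCMV-luciferase (MOI 1 PFU/cell) for 72 h; compounds tested at 2 doses, normalized to buffer and Salinomycin controls.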
# MARV entry inh = qHTS for inhibitors of binding or entry into cells for Marburg Virus. Marburg virus pseudotyped entry inhibition, cell reporter. Potency, µM (highest dose often 37.8 µM), inactives show at the top dose activity change, negative = inhibition, most hits filed as inhibitors. 300,000 compounds, 1.8% hits. AID 540276, 2011; calls by dose curve; tested in HEK293 cells; further: potency means the concentration at half of the fitted maximal effect
# An asterisk follows results filed as active; ? = inconclusive; . = no result shown; ! = a repeat was not active; [ ] = remark or other dose. On the % scale 0 is the no-effect control and ±100 the full control effect.
SMILES,FMDV inh,LASV entry inh,HCV inhibitor,HCMV inh,MARV entry inh
Cc1cccc(C)c1NC(=O)CN(C)C(=O)c1cccc(S(=O)(=O)N2CCN(c3ccccc3)CC2)c1,-7%,-25%,.,-8,-7%
Cc1c(C(=O)NCCc2cccnc2)cnn1-c1ncc2c(n1)-c1ccccc1CC2,-10%,.,.,.,.
O=c1c(-c2cccs2)nc2cncnc2n1Cc1ccc(F)cc1,-5%,.,.,.,.
NS(=O)(=O)c1cccc(NC(=O)CSc2nnc(-c3ccncc3)n2C2CC2)c1,-1%,.,9%,?,.
O=C(Nc1ccc2c(c1)OCCO2)C1CCN(c2nnnn2-c2ccccc2)CC1,?,?,-17%,-15,-27%
Oc1ccccc1-c1nc(NCc2ccccc2)c2ccccc2n1,-16%,-31%[46.1 µM],11µM*,-31,?
O=C(NCCCN1CCOCC1)c1cccc(S(=O)(=O)Nc2ccccc2Cl)c1,-25%,-18%,3%,1,10%
Cc1c(CNC2CCCCCC2)c(C(=O)O)c(C)n1Cc1ccc(F)cc1Cl,0%,3%[46.1 µM],.,-2,2%[46.1 µM]
CCCC(=O)NC(c1ccccc1Cl)c1ccc2cccnc2c1O (configuration not stated),-6%,?,2µM*,-97*,0.89µM*
O=C(c1ccc(Cl)cc1)C1CCCN(Cc2ccc3nonc3c2)C1 (configuration not stated),4%,.,22µM*,-25,.
CCCCCCn1c(N)c(C(=O)NCCN2CCOCC2)c2nc3ccccc3nc21,11µM*,?,?,-19,?
COc1ccc(-[n+]2c(-c3ccccc3)cc(-c3ccccc3)cc2-c2ccccc2)cc1,3.2µM*,.,?,-97*,.
O=C(CSc1cn(CCNC(=O)c2cccs2)c2ccccc12)NC1CCCCC1,-29%,.,?,-13,4%
CCN(C(=O)CN(C)Cc1c(F)cccc1Cl)c1c(N)n(Cc2ccccc2)c(=O)[nH]c1=O,-7%,18%,30%,-65*,?
O=C(COc1ccc(C(=O)c2ccccc2)cc1)NCc1ccc(F)cc1,-15%,?,-8%,-76*,?
O=[N+]([O-])c1ccc(-c2nc(=S)c3c(o2)CCCC3)cc1,-26%,15%,19%,-101*,?
COc1ccc(CCN(C)Cc2cc(-c3cncnc3)ccc2O)cc1OC,-11%,.,.,.,.
CN(C)c1ccc(/C=N/NC(=O)CCc2c[nH]c3ccccc23)cc1,10%,2µM*,-11%,-1,?
COC(=O)c1c(-c2cccc3ccccc23)csc1NC(=O)Cc1ccc(OC)c(OC)c1,?,11µM*,5.6µM*,?,?
Cc1ccc(C(=O)N2CC=C(c3ccccc3)CC2)o1,1%,-3%,11µM*,-37,0%[46.1 µM]
Nc1c2c(nc3ccccc13)N(C1CCCCC1)CC2,-5%,-24%,0.32µM*,-20,10µM*
CCN(CC)CC(=O)N1c2ccccc2Oc2c(c(=O)n(C)c(=O)n2C)C1c1cccc([N+](=O)[O-])c1 (configuration not stated),8%,1%[46.1 µM],-7%,43,-12%[46.1 µM]
Cc1ccc(C(=O)CSc2nnc3n2CCCCC3)s1,71%,.,-21%,7,.
COc1ccc(C(C(=O)NC2CCCCC2)N(CC2CCCO2)C(=O)CCCC(=O)Nc2ccccn2)cc1 (configuration not stated),3%,-23%[46.1 µM],8%,0,-23%[46.1 µM]
O=C(Nc1sc2c(c1C(=O)NCc1ccco1)CCCC2)c1cc(=O)c2cc(Cl)ccc2o1,-4%,-1%[46.1 µM],.,-6,2%[46.1 µM]
SMILES,FMDV inh,LASV entry inh,HCV inhibitor,HCMV inh,MARV entry inh
CCNc1nc(NCC)nc(SCCOc2ccc(C)cc2)n1,?,?,?,17,16µM*
Cc1ccc(Cl)cc1-c1cc(C(=O)N2CCc3ccccc3C2)[nH]n1,9%,.,.,-98*,.
COC(=O)C1=C(C)N(CC2CC2)C(=O)NC1c1ccccc1 (configuration not stated),.,.,.,.,-5%[14.2 µM]
O=C(c1cc2ccccc2oc1=O)N(Cc1cccc(Br)c1)C1CCS(=O)(=O)C1 (configuration not stated),11%,1%[46.1 µM],2%,-23,-22%[46.1 µM]
COc1ccccc1Nc1nnc(SCC(=O)N2CCCC2)s1,44%,23%,7%,111,24%
Cc1cc(C)cc(N(C(=O)CNC(=O)c2ccco2)C(C(=O)NC2CCCC2)c2ccncc2)c1 (configuration not stated),-14%,?,26%,-67*,2%[46.1 µM]
CCC(=O)N(Cc1ccco1)c1nc(-c2ccc(OC)cc2)cs1,-3%,?,?,-7,-23%
CCN1C(=O)[C@@H]2[C@H]3[C@H](O)[C@H](O)CC(=NO[C@H](C)c4cn([C@H](CO)Cc5ccccc5)nn4)[C@@H]3CC[C@H]2C1=O,.,25%[14.3 µM],.,.,-11%[14.2 µM]
NC(=O)C1CCN(C(=O)C2CCC(=O)N(Cc3ccc(Cl)cc3)C2)CC1 (configuration not stated),-24%,5%,31%,51,11%
CC(=O)N1c2ccc(C)cc2C(c2ccccc2)CC1C (configuration not stated),-7%,?,2%,197,6.3µM*
COc1ccc2[nH]c(=O)c(CN(Cc3cccs3)Cc3nnnn3C(C)(C)C)cc2c1,-28%,-15%,-15%,-67*,18µM*!
COc1ccc(C)c2sc(N(CCCN(C)C)C(=O)c3ccc(S(=O)(=O)N4CCc5ccccc5C4)cc3)nc12,?,?,?,-98*,?
CC(C)(C)C(=O)Nc1ccccc1C(=O)OCc1cc(=O)n2ccsc2n1,-18%,-3%[46.1 µM],.,28,.
CNC(=O)c1cccnc1Nc1cccc(C(F)(F)F)c1,0%,1%,10µM*,14,31%
O=C(CN1CCN(C2CCCCC2)CC1)Nc1ccc(Br)cc1,-7%,-5%,10µM*,33,-22%[46.1 µM]
O=C(NN=Cc1ccc(N(CCCl)CCCl)cc1)C(=O)c1c[nH]c2ccccc12,2%,6.3µM*,?,-21,4.5µM*
Cc1cccc(OC(C)C(=O)Nc2ccc(N3CCCCC3)cc2)c1 (configuration not stated),-5%,-16%,11%,-28,1%
Cc1cc(C)c(C)c(S(=O)(=O)N2CCC(C(=O)OCC(=O)NC3CCS(=O)(=O)C3)CC2)c1C (configuration not stated),-23%,-2%,1%,-8,-10%
C=CCc1ccc(OCCCN2CCCC(C)C2)c(OC)c1 (configuration not stated),-4%,-20%,25µM*,32,?
CCOC(=O)c1c(S(=O)(=O)NCC(=O)Nc2ccc(C(C)=O)cc2)c(C)n(C)c1C,33%,-7%[46.1 µM],.,1,.
COc1cccc(C(NC(C)=O)c2nc(-c3ccc4c(c3)OCO4)cs2)c1 (configuration not stated),-21%,.,.,12,.
Cc1nc(Nc2cccc(F)c2)c2oc3ccccc3c2n1,-7%,-13%[46.1 µM],?,68,-29%[46.1 µM]
Clc1cccc(Cl)c1C1N2CCCN12 (configuration not stated),-18%,-4%,6%,-63*,8%[46.1 µM]
Cc1cccc(-n2ncc3c(N4CCCC4)ncnc32)c1,.,?,?,-2,?
O=C1NC(=O)N2CCSC2(Cc2ccccc2)N1 (configuration not stated),1%,10%[46.1 µM],22%,-98*,0%

# Screens from PubChem BioAssay.
